# Data taken from PubChem BioAssay AID602448 (National Center for Advancing Translational Sciences (NCATS), 2012).
# The source made the active and inactive calls.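 The calls were made as follows: active = max inhibition of at least 60%; inconclusive = max inhibition above 30% but below 60%; inactive = max inhibition of 30% or less.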
# Target: Follicle-stimulating hormone receptor (Homo sapiens) (UniProt P23945)
# Experiment: qHTS for antagonists of the Thyroid Stimulation Hormone Receptor: Hit Validation with Follickle Stimulating Hormone Receptor (FSHR)
# Details: FSHR-expressing cells, cAMP HTRF, antagonist counterscreen; stronger effect = higher value
# From the text: The thyroid-stimulating hormone receptor (TSHR) is a member of the 7 trans-membrane-spanning receptor (7TMR) family of cell surface receptors. TSHR-mediated hyperthyroidism is important in thyroid pathology. The development of small molecule antagonists of TSHR may lead to therapeutic approaches for TSHR-mediated hyperthyroidism caused by constitutively activating mutations or stimulating auto-antibodies associated with Graves' disease. Graves' disease is the leading cause of hyperthyroidism and is caused by autoantibodies that stimulate TSHR (TsAbs) causing thyroid growth and unregulated overproduction of thyroid hormones and existing treatments have liabilities (agranulocytosis). In addition, TSHRs are known to be expressed in multiple extrathyroidal tissues including bone, brain, kidney, testis, fat and cells of the immune system but the role of the TSHR in these tissues is not clear. Therefore, TSHR antagonists/inverse agonists could be used as probes of extrathyroidal TSHR function. Finally, TSHR inverse agonists, which are a subclass of antagonists that inhibit agonist-independent (or basal or constitutive) TSHR signaling, could be used to inhibit TSH-independent signaling in patients with recurrent or metastatic thyroid cancer who are receiving thyroid hormone to suppress TSH. In collaboration between scientist from the NCGC and the NIDDK, a miniaturized HTRF high-throughput screen was developed. It's a cell based assay, where an anti cAMP antibody contains a fluorescent cryptate tag (excitation 337 nm; emission 620 nm) and the acceptor is cAMP-d2 (excitation 620 nm; emission 665 nm). When antibody and cAMP-d2 interact and are excited by a 337 nm light, a FRET occurs resulting in emission at 665 nm. The assay is competition between cAMP-d2 and cAMP (from the cell lysate). The homogeneous protocol allows for one step dispense after stimulation that is automation friendly. This is a hit validation assay in a counterscreen using FSHR, a closely related hormone receptor NIH Chemical Genomics Center [NCGC] NIH Molecular Libraries Probe Centers Network [MLPCN] Grant: MH090855 Assay Provider: Marvin Gershengorn, NIDDK
# An anti cAMP antibody contains a fluorescent cryptate tag (excitation 337 nm; emission 620 nm) and the acceptor is cAMP-d2 (excitation 620 nm; emission 665 nm). When antibody and cAMP-d2 interact and are excited by a 337 nm light, a FRET occurs resulting in emission at 665 nm. The assay is competition between cAMP-d2 and cAMP (from the cell lysate). The homogeneous protocol allows for one step dispense after stimulation that is automation friendly.
# Sequence of Follicle-stimulating hormone receptor (Homo sapiens) (P23945 whole entry, looked up): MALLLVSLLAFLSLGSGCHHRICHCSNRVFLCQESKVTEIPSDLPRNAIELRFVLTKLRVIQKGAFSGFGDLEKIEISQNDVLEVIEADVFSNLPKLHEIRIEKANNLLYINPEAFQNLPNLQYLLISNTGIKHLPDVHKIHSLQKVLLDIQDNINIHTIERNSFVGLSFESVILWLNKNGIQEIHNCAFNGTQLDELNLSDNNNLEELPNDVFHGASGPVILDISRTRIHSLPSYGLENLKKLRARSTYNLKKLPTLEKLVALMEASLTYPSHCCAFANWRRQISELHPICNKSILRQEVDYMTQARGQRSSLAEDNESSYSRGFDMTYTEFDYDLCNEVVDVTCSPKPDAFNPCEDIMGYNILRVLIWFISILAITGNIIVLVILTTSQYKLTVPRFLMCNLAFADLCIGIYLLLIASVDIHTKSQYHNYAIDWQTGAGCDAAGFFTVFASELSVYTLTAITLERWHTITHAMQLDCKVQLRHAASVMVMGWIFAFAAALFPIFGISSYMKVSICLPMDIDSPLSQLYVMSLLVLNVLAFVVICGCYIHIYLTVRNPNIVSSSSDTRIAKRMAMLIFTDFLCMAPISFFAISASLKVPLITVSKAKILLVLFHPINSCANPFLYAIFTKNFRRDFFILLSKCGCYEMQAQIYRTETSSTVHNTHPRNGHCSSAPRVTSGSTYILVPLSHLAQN
row,Structure (SMILES),max inhibition
1,O=c1cc(C(F)(F)F)[nH]c2c(C(F)(F)F)cccc12,82.4% (active)
2,O=C(COc1cccc2ccccc12)Nc1ccc(Cl)cc1C(=O)O,62.5% (active)
3,CC(=O)Oc1c(C)cc(Cl)cc1C(=O)Nc1ccc([N+](=O)[O-])cc1Cl,63.6% (active)
4,O=C1/C(=C\c2cc([N+](=O)[O-])ccc2O)SC(=S)N1Cc1ccc(Cl)cc1,94.2% (active)
5,Cc1ccc(-n2[nH]c(C)c(/C=N/Nc3ccc([N+](=O)[O-])cc3[N+](=O)[O-])c2=O)cc1C,81.1% (active)
6,CCC(=O)OCCNc1cc(Sc2nccn2C)c2nonc2c1[N+](=O)[O-],20%
7,COc1ccc(-c2csc(/C(C#N)=C\c3ccc(O)c([N+](=O)[O-])c3)n2)cc1OC,87.2% (active)
8,COc1ccc(OCC(=O)NC(=S)Nc2ccc(N3CCOCC3)c(Cl)c2)cc1,87.6% (active)
